Screens: PubChem BioAssay, National Center for Advancing Translational Sciences (NCATS)
D2 PAM-1 = HTS Assay for Positive Allosteric Modulators of the Human D2 Dopamine Receptor: Primary Screen for Potentiators; D(2) dopamine receptor (Homo sapiens), P14416; HEK293 T-REx D2, calcium flux, EC20 dopamine potentiation; potentiation, % at 10 µM; actives 0.34% (n = 340,000); AID 485347, 2010;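 active means potentiation over 3 SD above the plate norm, cut at about 30% in these data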; further: 0% is about no effect
Target sequence (P14416 whole entry, looked up): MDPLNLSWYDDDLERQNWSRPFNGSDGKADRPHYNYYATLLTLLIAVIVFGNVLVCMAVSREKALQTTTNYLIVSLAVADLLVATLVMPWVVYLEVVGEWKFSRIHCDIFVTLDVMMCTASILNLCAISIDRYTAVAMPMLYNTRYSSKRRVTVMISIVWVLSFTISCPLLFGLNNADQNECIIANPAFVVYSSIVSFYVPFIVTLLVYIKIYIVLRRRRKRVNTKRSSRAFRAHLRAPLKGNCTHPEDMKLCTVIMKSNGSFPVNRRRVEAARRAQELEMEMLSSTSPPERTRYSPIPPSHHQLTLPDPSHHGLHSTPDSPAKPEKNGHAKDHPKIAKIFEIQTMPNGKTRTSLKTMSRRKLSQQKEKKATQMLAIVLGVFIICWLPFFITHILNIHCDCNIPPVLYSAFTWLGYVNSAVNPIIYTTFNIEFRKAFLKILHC
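Cells plated with tetracycline inducer and held overnight at 30 C; calcium dye loaded 30–90 min at room temperature; baseline taken, compound added and read 180 s; EC20 dopamine then added and read 180 s.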
D2 ag-1 = Beta-Arrestin HTS for Positive Allosteric Modulators of the Human D2 Dopamine Receptor: Agonists | activation, % (no concentration beside the values) | DiscoveRx PathHunter D2 beta-arrestin, luminescence, 90 min; 100% = 57 uM dopamine signal | AID 624465, 2012 | actives 0.084% (n = 360,000); in the data active means activation above about 40%; inconclusive means between about 15% and that limit
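DiscoveRx PathHunter D2 beta-arrestin cells (2,100/well) attached overnight, then compound-stimulated 90 min at 37 C in HBSS/10 mM HEPES/0.1% Tween-20 buffer; beta-galactosidase complementation read by luminescence after 1 h at ambient temperature. Dopamine 57 uM final (EC100) as control.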
D2 ag-2 = HTS Assay for Allosteric Agonists of the Human D2 Dopamine Receptor: Primary Screen for Agonists; D(2) dopamine receptor (Homo sapiens), P14416; HEK293 T-REx D2 cells, calcium flux agonist mode; activation, % at 2 µM; actives 0.53% (n = 340,000);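 active means activation over 3 SD above normal in the single-dose calcium agonist read, cut at about 30% in these data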; further: 0% is about no effect
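Tetracycline-induced HEK293 T-REx cells with force-coupled D2 receptor, plated overnight at 30 C, loaded with no-wash calcium dye. After a 10 s baseline, compound was pin-added and calcium flux read kinetically for 180 s; calcium rises flagged agonists.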
D2 antag = HTS Assay for Allosteric Antagonists of the Human D2 Dopamine Receptor: Primary Screen for Antagonists; actives 2% (n = 340,000); D(2) dopamine receptor (Homo sapiens), P14416; AID 485344, 2010; HEK293 TREx D2 cells, calcium flux, dopamine EC80; inhibition, % at 10 µM; in the data active means inhibition above about 30%; inactive means below that, where a call was filed; further: 0% is about no effect
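Compounds are added to dye-loaded, induced HEK293 T-REx cells coupled to calcium release via D2; after a 3 min kinetic read an EC80 dopamine stimulus is given and fluorescence is recorded for 3 more min.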
D2 PAM-2 = Beta-Arrestin HTS for Positive Allosteric Modulators of the Human D2 Dopamine Receptor: Potentiators | D(2) dopamine receptor (Homo sapiens), P14416 | AID 624464, 2012 | DiscoveRx D2 beta-arrestin cells, luminescence, 90 min; 100% = 57 uM dopamine signal | actives 0.23% (n = 360,000) | potentiation, % (no concentration beside the values); in the data active means potentiation above about 50%; inconclusive means mostly about 30% to 49%
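D2 cells co-treated with compound plus 50 nM dopamine (EC20) for 90 min at 37 deg C to detect potentiation. Beta-arrestin recruitment was read as enzyme-fragment luminescence after 1 h at ambient temperature. Full response was set by 57 uM dopamine.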
Numbers without * were called inactive; ? = inconclusive; nt = no result given. Rows were chosen to be rich in hits. Some 2.4% of all compounds tested hit in one or more screens of this group.

SMILES	D2 PAM-1	D2 ag-1	D2 ag-2	D2 antag	D2 PAM-2
CC(C)C[C@H](NC(=O)N1CCN(c2ccccc2)CC1)C(=O)O	nt	2	nt	nt	0
CCC1(C)Cc2nc3sc(C(=O)O)c(N)c3cc2CO1 (configuration not stated)	0	-1	1	37*	-17
Cc1cc(C)n2c(SCC(=O)Nc3ncc(C(F)(F)F)cc3Cl)nnc2n1	2	-1	1	6	-7
O=C(O)/C=C/C(=O)N1CCN(S(=O)(=O)c2cccc(C(F)(F)F)c2)CC1	5	3	0	31*	?
O=C(NC1CCCC1)c1ccc2nc[nH]c2c1	38*	-1	0	7	-8
CN(CCCNC(=O)c1ccc(/C=N/O)nc1)CCCN(C)Cc1ccccc1	-9	1	0	6	8
Cc1cccc(NC(=S)NC2CCCCC2)n1	13	-1	1	-13	-11
CCCCCN1CC(O)=C(c2nc3ccccc3[nH]2)C1=N	-2	-8	2	39*	-6
Cc1ccc(NC(=O)c2ccc(CN3CCc4ccccc4C3)cc2)cc1	-17	-9	1	17	-41
COc1ccc(S(=O)(=O)N(C)C)cc1NC(=O)Cc1cccs1	-8	-2	-2	34*	-18
Cc1ccc(-c2nnc(Sc3nc4ccccc4o3)c3ccccc23)cc1	9	-1	1	15	-6
CCOC(=O)c1c(C)n(C)c2ccc(OCC(O)CN3CCN(C)CC3)cc12 (configuration not stated)	3	-7	0	-1	-9
Cc1ccc2oc(=O)c3cnn(CC(=O)NCCN4CCOCC4)c3c2c1	13	-3	1	-7	-4
CC1(C)CCN2CCC(C)(C)c3c(O)ccc1c32	4	4	34*	-2	2
CCOc1ccc(CNC(=O)c2nn(-c3ccc(OC)cc3)c(=O)c3c2c2ccccc2n3C)cc1	-8	nt	0	nt	nt
COc1cc(-c2nc(CN3CCN(c4ncccn4)CC3)c(C)o2)ccc1F	-6	?	31*	1	-5
Cc1cc(C)nc(SCCCNCc2ccc(Br)cc2)n1	-29	-2	1	59*	-8
O=C(CN1C(=O)C2C3C=CC(C3)C2C1=O)NC1CCCc2ccccc21 (configuration not stated)	12	2	nt	nt	5
CCN(CC)Cc1nc2c(c(=O)[nH]1)C1(CCCCC1)Cc1ccccc1-2	-4	0	1	-3	-15
Cc1nc(-c2ccccc2)sc1-c1n[nH]c(=S)n1C	41*	2	1	-5	-17
Cc1c(Br)c([N+](=O)[O-])nn1CC(=O)Nc1nccs1	52*	-2	0	-2	-3
O=C(NCCCN1CCCC1=O)c1cccc(S(=O)(=O)N2CCCCC2)c1	3	8	0	38*	-1
CCOc1ccc2nc(COC(=O)c3cccc([N+](=O)[O-])c3)c(C(C)=O)[n+]([O-])c2c1	-4	0	0	-2	-2
O=C(CCN1CCN(c2ccccc2F)CC1)c1ccc(Br)cc1	-18	1	10	34*	-13
NC(=O)c1ccsc1NC(=O)C1CCCN1S(=O)(=O)c1ccc(Cl)cc1 (configuration not stated)	-3	-5	0	6	-4
SMILES	D2 PAM-1	D2 ag-1	D2 ag-2	D2 antag	D2 PAM-2
CC1=C(C)/C(=N/OC(=O)c2cccc([N+](=O)[O-])c2)C=CC1=O	6	?	0	34*	12
CCc1ccccc1NC(=O)Cn1cc(C(=O)c2ccncc2)c(=O)c2cc(C)ccc21	-25	nt	-1	nt	nt
COc1ccc(CCNS(=O)(=O)c2c(N)n(C)c(=O)n(C)c2=O)cc1OC	-1	-1	3	3	4
NC(=S)n1[nH]c(-c2ccc([N+](=O)[O-])cc2)c(N=Nc2cccc([N+](=O)[O-])c2)c1=O	12	-1	2	-15	-2
CCCCCOc1ccccc1Cn1c(=O)oc2ccc(C)cc21	-8	nt	2	nt	nt
COc1ccc([N+](=O)[O-])cc1NC(=S)NC(NC(=O)C(c1ccccc1)c1ccccc1)C(Cl)(Cl)Cl (configuration not stated)	-19	1	0	71*	-23
COc1ccc(C(=O)C2CCCN(C(=O)c3cc(C(C)C)no3)C2)cc1F (configuration not stated)	-17	2	1	9	-5
CCOc1ccc(NC(=S)N2CCN(S(=O)(=O)c3ccccc3)CC2)cc1	-9	-2	39*	16	4
N/C(Cc1ccc(Cl)cc1Cl)=N\OC(=O)c1cccs1	-1	14	-1	-25	119*
Cc1ccc2c(c1)N(CC(=O)Nc1ccc3c(c1)OCCO3)C(=O)CO2	-13	0	3	0	-9
CCCCn1c(S(=O)(=O)O)nc2ccccc21	-4	5	-1	33*	2
CC1CCC(=NNC(=O)Cc2cccn2C)CC1 (configuration not stated)	-3	4	2	2	4
CCC1CN(C(=O)N2CCC(C(=O)NCc3cccc(F)c3)CC2)c2ccccc2O1 (configuration not stated)	13	-5	0	-22	-8
CCCCOc1ccccc1Cn1c(=O)oc2ccc(C)cc21	7	1	1	31*	-4
CC(=O)c1cccc(Nc2nn(-c3ccc(OC(F)(F)F)cc3)nc2C(C)=O)c1	nt	nt	0	nt	nt
O=C(Cn1nc(-c2ccccc2)ccc1=O)NCCN1CCN(c2cccc(Cl)c2)CC1	-19	-1	0	64*	-14
Cc1ccc(C(=O)Nc2ccccn2)cc1S(=O)(=O)N1CCOCC1	0	2	0	35*	-12
O=C(Nc1ccc(N2CCOCC2)cc1)c1ccc(Br)o1	5	1	0	71*	-2
COc1ccc(CCN(C)C2CCCN(C(=O)c3sccc3C)C2)cc1OC (configuration not stated)	-26	-2	0	57*	-15
CC(C)N1C(=O)S/C(=C/c2cccnc2)C1=O	15	0	0	7	6
CN(C)S(=O)(=O)c1cccc(NC(=O)COC(=O)c2ccc([N+](=O)[O-])o2)c1	0	11	-1	-2	78*
CCOc1ccc(CN(C)CC(O)COC(c2ccc(OC)cc2)c2ccc(OC)cc2)cc1 (configuration not stated)	0	4	0	30*	-10
COc1ccc(NC2=NCCCCC2)cc1	0	-2	0	10	-7
